KDM5B inh: blocks human KDM5B histone demethylase activity. Q9UGL1. KDM5B demethylase, FDH-coupled NADH fluorescence (FDH is formaldehyde dehydrogenase). Potency, µM (titrated, usually from 57.7 µM), usual class: inhibitors. 220,000 compounds, 2.6% hits. AID 1347165; active means well fitted inhibition curve with a large enough effect; further: 0% is about no effect; nearly all actives have a fitted effect of over 70% in size
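Coupled FDH/NAD⁺ fluorescence readout. KDM5BΔAP 200 nM final; compound titration, 10 min RT preincubation; substrate mix 12.5 µM H3K4me3, 25 µM 2-OG, 50 µM Fe(II), 100 µM ascorbate, 0.25 mM NAD⁺, 0.25 U/mL FDH; ΔRFU over 30 min.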
An asterisk follows results filed as active; i = inactive. The sample as a whole holds a higher share of hits than the screen did. Potency means the concentration at half of the fitted maximal effect.

SMILES | KDM5B inh
CC(C)c1noc(-c2ccn3c(CNC(=O)Cc4ccc(F)cc4)nnc3c2)n1 | i
Cn1c(COc2ccccc2Cl)nnc1SCCOc1ccc(Cl)cc1 | i
COc1ccc2c(c1)c(C(C(=O)O)N1CCN(C(C)=O)CC1)cn2CCC(=O)O (configuration not stated) | i
Cc1ccc2c(C(=O)Nc3ccc(Cl)nc3)cnn2c1 | 39.8µM*
O=C(COC(=O)COc1ccc2c(c1)CCC2)NC1CCCCC1 | i
O=S(=O)(Nc1ccc2cn[nH]c2c1)c1ccccc1C(F)(F)F | i
O=C(OCC(=O)N1CCOCC1)C1=NN(c2ccccc2)C(=O)CC1 | i
O=C(OCC(=O)c1ccccc1Cl)c1ccc(OCc2ccccc2)cc1 | i
CCN(CC)CCNC(=O)c1ccc(CSc2nc3ccncc3n2Cc2cccc(F)c2)cc1 | i
Cc1ccc(NC(=S)NCCc2ccccc2)cc1 | i
CCN1CCN(Cc2cc3ccc(C)cc3nc2-c2ccc(OC)c(OC)c2)CC1 | i
Cc1csc(NC(=O)CCc2ncc(-c3ccc(F)cc3)o2)n1 | i
COc1cccc(CC(=O)NC2CCCN(c3cc(-c4ccc(F)cc4)[nH]n3)C2)c1 (configuration not stated) | i
CC(C)(C)C(=O)/C=c1/[nH]c(=O)/c(=C/c2ccccc2F)s1 | i
O=C1CC2(CCN(C(=O)c3cnn4ccccc34)CC2)CN1Cc1ccccc1 | 20µM*
CC(Oc1ccc(-c2ccccc2)cc1Cl)C(N)=O (configuration not stated) | i
O=CN1CCN(C(=O)Cn2ccc3cc(OCc4ccccc4)ccc32)CC1 | i
O=C(CSc1nnc(NC2CC2)s1)Nc1ccc(Cl)cc1 | i
COc1ccc(CNC(=O)C(=O)Nc2ccc(C)cc2C)cc1 | i
O=C(Cn1ccn2nc(-c3ccccc3)c(CO)c2c1=O)Nc1ccccc1Cl | i
CC(C)CCNC(=O)CCCc1nnc2c(=O)n(-c3cccc(F)c3)ccn12 | i
O=C(Cn1cc(/C=C2\NC(=O)N(Cc3ccccc3Cl)C2=O)c2ccccc21)N1CCOCC1 | i
CCOc1ccccc1C(=O)NC1CCN(c2cc(-c3ccc(OC)cc3)[nH]n2)CC1 | i
COCCNc1ncc(-c2ccc(SC)cc2)c2c1OCC2 | 5.01µM*
O=C(Nc1ccc(Br)cc1)C1C2CCC3C(CCC21)C3(Cl)Cl (configuration not stated) | i
SMILES | KDM5B inh
Cc1ccc(S(=O)(=O)N2CCCN(c3nnnn3-c3ccccc3)CC2)cc1 | i
COCCNc1ncc(-c2ccc(F)cc2)c2c1OCC2 | 31.6µM*
COc1cc(C(C)NC(=O)c2c(C)noc2C)cc(OC)c1OC (configuration not stated) | i
CCNC(=O)C1C(c2cccc(NC(=O)Cc3ccccc3)c2)OC(=O)N1Cc1ccc(C)cc1 (configuration not stated) | i
Cc1cccc(NC(=O)CCC2CCCCC2)c1 | i
Cc1[nH]c2ccc(F)cc2c1CC(=O)NCC(C)C | i
O=C(NCc1ccc(F)cc1)c1ccc(NC(=O)C2CCCO2)cc1 (configuration not stated) | i
Cc1ccc(C(O)CNC(=O)C2CC=CCC2)cc1 (configuration not stated) | i
CC(O)CN1CC2(CCC1=O)CCN(C(=O)c1ccnn1C)CC2 (configuration not stated) | i
CN(CC(=O)N1CCn2nc(Cc3ccccc3)cc2C1)Cc1ccncc1 | 14.1µM*
Cc1nn(C)c(C)c1C(=O)N[C@@H]1CN(c2ncccn2)C[C@H]1CO | 20µM*
CCCCn1nc(C(=O)N(Cc2ccc3c(c2)OCO3)C2CCCC2)c2ccccc2c1=O | i
CCCn1nc(C(=O)OCC(=O)NC(=O)NC(C)C)c2ccccc2c1=O | i
CC(C)c1noc(-c2cccn3c(CNC(=O)c4cc(F)ccc4Cl)nnc23)n1 | 22.4µM*
O=C(c1ccc(F)cc1)N1CCN(c2nnc3ccccn23)CC1 | 28.2µM*
CCc1nc2ccccc2c(C(=O)OCC(=O)NC23CC4CC(CC(C4)C2)C3)c1C | i
Cc1cc(N2CCN(S(=O)(=O)c3ccc(Cl)cc3C(F)(F)F)CC2)nc(C(C)C)n1 | i
Cc1ccccc1-n1cc(CN(C)Cc2nc(-c3ccc(C(F)(F)F)cc3)no2)cn1 | i
Cc1noc(-c2ccn3c(CNC(=O)COc4ccccc4)nnc3c2)n1 | 12.6µM*
Cc1ccc(CC(=O)N2CCC3(CC2)N=C(c2ccc(C)cc2)NO3)cc1 | i
O=C(Nc1nc2ccccc2s1)C1CCCc2ccccc21 (configuration not stated) | i
FC(F)(F)c1ccc(-c2noc([C@@H]3Cc4nc[nH]c4CN3Cc3cc4ccccc4o3)n2)cc1 | 25.1µM*
CC12CNC3(C#N)CC1CCC32C (configuration not stated) | i
COc1cc2oc(=O)c(CC(=O)NCc3ccc4c(c3)OCO4)c(C)c2cc1Cl | i
COc1ccc(-c2ccc3nc(-c4cc(F)cc(F)c4)oc3c2)c(OC)c1OC | i
SMILES | KDM5B inh
O=C(NC1CCN(c2cc(-c3ccc(F)cc3)[nH]n2)CC1)c1ccc(F)c(Cl)c1 | i
CCCC1CCC(c2ccc(C(=O)Oc3cncc(Cl)c3)cc2)CC1 (configuration not stated) | i
O=C(CSc1ncc(-c2ccc(Br)cc2)o1)NC1CCCCC1 | i
CS(=O)(=O)N1CCC(OC2CCN(C(=O)NCc3ccc(F)cc3)CC2)CC1 | i
CCCc1ccc(-c2nc(C3CCOC3)no2)cc1 (configuration not stated) | i
Cc1noc(-c2ccccc2Cl)c1C(=O)NCCCc1ccccc1 | i
Cc1ccccc1C(C)NC(=O)Cn1cnc2c1c(=O)n(C)c(=O)n2C (configuration not stated) | i
CCCCn1c(N)c(N(C)C(=O)Cn2c(C)nc3ccccc32)c(=O)[nH]c1=O | i
CCCC(C)N1CC2(CCN(C(=O)c3cnc(C)cn3)CC2)OC1=O (configuration not stated) | i
CC(c1nc(C(C)(C)C)no1)N1CCN(c2oc(C3CC3)nc2C#N)CC1 (configuration not stated) | i
Cc1ccc(-c2ccc3nnc(CNC(=O)c4cccc(C(F)(F)F)c4)n3n2)cc1 | 31.6µM*
CCOc1cccc(-c2nc(C(=O)NCc3ccc4c(c3)OCO4)cs2)c1 | 25.1µM*
CCOc1ccccc1C(=O)N[C@@H]1CN(Cc2cccnc2)C[C@H]1CN(C)C | i
COc1ccc(Cl)cc1S(=O)(=O)N1CCCC(Cn2c(C)nc3cccnc32)C1 (configuration not stated) | i
Cc1cn2nc(C(=O)NC3CCC(C)CC3)cc2c(N2CCCC2)n1 (configuration not stated) | 28.2µM*
Cc1ccccc1-c1nccc2c(=O)cc(N3CCOCC3)oc12 | 35.5µM*
CN(C)CCn1cc(C(=O)c2cc(Cl)ccc2O)cc1-c1nc2ccccc2c(=O)[nH]1 | i
CC(C)S(=O)(=O)N1CC(Oc2ccc(-c3noc(C4CCOCC4)n3)cc2)C1 | i
Cc1ccc(-c2ccc3nnc(CNC(=O)c4ccc(N(C)C)cc4)n3n2)cc1C | i
CC1CCC(NC(=O)c2ccccc2S(C)(=O)=O)CC1 (configuration not stated) | i

Bioassay records as filed in PubChem BioAssay.
